This passage reports Inhibition results from ChEMBL document CHEMBL1157539, “Thousands of chemical starting points for antimalarial lead identification” (Nature, 2010).

The structures appear in SMILES notation.

Common to all, as to format: functional
The subject of experiment [1] is Plasmodium falciparum. As to the kind of experiment: GSK_TCMDC: Inhibition of Plasmodium falciparum 3D7 in whole red blood cells, using parasite LDH activity as an index of growth. Test compounds present at 2uM.
Experiment [2] deals with Plasmodium falciparum. As to the kind of experiment: GSK_TCMDC: Inhibition of Plasmodium falciparum Dd2 in whole red blood cells, using parasite LDH activity as an index of growth. Test compounds present at 2uM.
The subject of another experiment is HepG2. As to the kind of experiment: GSK_TCMDC: Percent inhibition of human HepG2 cell line. Test compounds present at 10uM.

For `CC(=NNC(S)=Nc1ccccc1Cl)c1ccccn1`, the figures for the Inhibition in the experiment on Plasmodium falciparum [1], in the experiment with Plasmodium falciparum [2] and in the experiment with HepG2 were 100%, 99% and 69%, respectively.

With `CN(C)CCN(C)Cc1ccc(-c2cccc(-c3nc4ccccc4[nH]3)c2)cc1.O=C(O)C(F)(F)F`, the Inhibition with Plasmodium falciparum [1] was found to be 100%; in the experiment with Plasmodium falciparum [2], 78%; in the experiment on HepG2, 46%.

On to `Cc1nn(-c2ccccc2)c2sc(C(=O)N(CCCN(C)C)c3nc(-c4ccccc4)cs3)cc12.Cl`, for which the Inhibition with Plasmodium falciparum [1] amounted to 95%; in the experiment with Plasmodium falciparum [2] it was 36%; in the experiment with HepG2, 99%.

Regarding `COc1ccc(C(=O)N2CCC3(CC2)C(=O)N(CC(=O)NC2CCCCC2)CN3c2ccccc2)c(OC)c1`, the Inhibition in the experiment with Plasmodium falciparum [1] was 100%; with Plasmodium falciparum [2], 99%; with HepG2, 4%.

For `Cc1[nH]c(C)c(-c2ccc(-c3ccccc3C(F)(F)F)nc2)c(=O)c1Br`, the values for the Inhibition with Plasmodium falciparum [1], in the experiment with Plasmodium falciparum [2] and with HepG2 were 97%, 96% and 0%, respectively.

As to `CN(C)CCCOc1cccc(NC(=O)Nc2ccc(-c3ccccc3)cc2)c1.O=C(O)C(F)(F)F`, the Inhibition in the experiment with Plasmodium falciparum [1] stood at 91%; with Plasmodium falciparum [2], 14%; in the experiment with HepG2, 9%.

For `CC1CCc2c(C(=O)N3CCc4ccccc4C3)csc2C1` (stereo not given), the Inhibition with Plasmodium falciparum [1] came out at 99%; with Plasmodium falciparum [2], 75%; in the experiment on HepG2, 9%.

Take `Cc1[nH]c(C)c(-c2ccc(Oc3cccc(Cl)c3)cc2)c(=O)c1Cl`: the Inhibition in the experiment with Plasmodium falciparum [1] amounted to 99%; in the experiment on Plasmodium falciparum [2], 97%; in the experiment on HepG2 it was 40%.

With `Cl.O=C(Nc1ccc(Cl)cc1)Nc1cccc(-c2cc(CNCCc3ccccc3)oc2-c2ccncc2)c1`, the Inhibition was 100% with Plasmodium falciparum [1], 92% in the experiment on Plasmodium falciparum [2] and 40% with HepG2.

Consider `CC1CCN(CCCNc2ccc(C(=O)Nc3ccc(C(F)(F)F)cc3)cc2[N+](=O)[O-])CC1`, for which the results for the Inhibition with Plasmodium falciparum [1], in the experiment on Plasmodium falciparum [2] and in the experiment with HepG2 were 100%, 100% and 62%, respectively.

With `Cl.Oc1ccc2c(c1CNC1CCCCC1)CCCC2`, the Inhibition with Plasmodium falciparum [1] was found to be 98%; in the experiment with Plasmodium falciparum [2] it was 94%; with HepG2, 0%.

In the case of `Cc1ccc(CN2CCCN(Cc3cccc(NC(=O)c4ccc(-c5ccccc5)cc4)c3)CC2)cc1C.O=C(O)C(F)(F)F`, the Inhibition in the experiment with Plasmodium falciparum [1] stood at 84%; in the experiment with Plasmodium falciparum [2] it was 19%; with HepG2, 43%.

With `COc1ccc(Nc2ncc3c(-c4cccc(NC(=O)Cc5ccncc5)c4)c[nH]c3n2)cc1OC`, the figures for the Inhibition in the experiment with Plasmodium falciparum [1], in the experiment on Plasmodium falciparum [2] and in the experiment on HepG2 were 99%, 87% and 23%, respectively.

For `Cc1cccn2c(=O)c3cc(C(=O)NCCc4ccccc4)c(=N)n(CCCOC(C)C)c3nc12`, the Inhibition in the experiment with Plasmodium falciparum [1] stood at 100%; in the experiment with Plasmodium falciparum [2], 40%; with HepG2, 19%.

In the case of `CN(C)CCCNc1c2ccccc2nc2ccccc12`, the Inhibition is listed as 91% with Plasmodium falciparum [1], 4% with Plasmodium falciparum [2] and 31% in the experiment on HepG2.

With `CCCC(C(=O)OCCNC)(c1ccccc1)c1ccccc1.Cl`, the Inhibition in the experiment with Plasmodium falciparum [1] was 98%; in the experiment on Plasmodium falciparum [2], 96%; with HepG2, 7%.

As for `CC1(C)NC(N)=NC(=N)N1OCc1ccc(-c2ccccc2)cc1`, the figures for the Inhibition in the experiment on Plasmodium falciparum [1], in the experiment with Plasmodium falciparum [2] and in the experiment with HepG2 were 95%, 97% and 64%, respectively.

For the compound `COc1ccc2ncc(F)c(CCN3CCC(NCc4cc(OC)c5c(c4)OCCO5)CC3)c2n1.Cl`, the values for the Inhibition with Plasmodium falciparum [1], in the experiment with Plasmodium falciparum [2] and in the experiment with HepG2 were 100%, 53% and 0%, respectively.

Regarding `CC(C)(C(=O)Nc1ccc(C2CCC(NCC3CC3)CC2)c(Cl)c1)c1cccc(OC(F)F)c1` (stereo not given), the Inhibition in the experiment with Plasmodium falciparum [1] was 99%; in the experiment with Plasmodium falciparum [2], 23%; in the experiment on HepG2 it was 34%.

In the case of `O=C(Nc1ccc(Cl)cc1)Nc1cccc(-c2cccc(-c3nc4ccccc4[nH]3)c2)c1`, the Inhibition in the experiment on Plasmodium falciparum [1] is listed as 100%; in the experiment on Plasmodium falciparum [2], 56%; with HepG2, 70%.

Turning to `Cc1ccc(Nc2nc3cc(N(C)c4ccnc(Nc5cccc(CCS(C)(=O)=O)c5)n4)ccc3n2C)cc1.O=C(O)C(F)(F)F`, the figures for the Inhibition in the experiment with Plasmodium falciparum [1], with Plasmodium falciparum [2] and in the experiment with HepG2 were 99%, 73% and 78%, respectively.

As for `CON=Cc1ccn(-c2ccc(O)c3c2C[C@H]2C[C@H]4[C@H](N(C)C)C(O)=C(C(N)=O)C(=O)[C@@]4(O)C(O)=C2C3=O)c1.O=S(=O)(O)O`, the values for the Inhibition in the experiment on Plasmodium falciparum [1], with Plasmodium falciparum [2] and with HepG2 were 96%, 70% and 3%, respectively.

`Cc1cccc2nc(-c3ccc(-c4cccc(CN5CCN(c6ccncc6)CC5)c4)cc3)[nH]c12.O=C(O)C(F)(F)F`: the Inhibition in the experiment with Plasmodium falciparum [1] was 100%; with Plasmodium falciparum [2], 99%; in the experiment with HepG2, 50%.

For `Cl.N#Cc1ccc2c(c1)CCN(CCC1CCC(NC(=O)/C=C/c3cnc4ccccc4c3)CC1)CC2` (stereo not given), the figures for the Inhibition in the experiment on Plasmodium falciparum [1], in the experiment on Plasmodium falciparum [2] and with HepG2 were 87%, 21% and 22%, respectively.

With `C=C[C@H]1CN(CCCCCCC)CC[C@H]1CCNc1ccnc2ccc(OC)cc12`, the Inhibition with Plasmodium falciparum [1] is on record as 95%; in the experiment on Plasmodium falciparum [2] it was 81%; in the experiment on HepG2, 99%.

For the compound `CCc1cn2c3c(cc(C(=O)N[C@@H](Cc4cccc(Cl)c4)[C@H](O)CNC4CC4)cc13)N(C)S(=O)(=O)CC2.O=CO`, the Inhibition in the experiment on Plasmodium falciparum [1] stood at 98%; in the experiment with Plasmodium falciparum [2] it was 98%; in the experiment with HepG2, 10%.

Take `Cc1[nH]c(C)c(-c2ccc(Oc3ccc(F)cc3)cc2)c(=O)c1Cl`: the Inhibition worked out at 99% with Plasmodium falciparum [1], 98% in the experiment with Plasmodium falciparum [2] and 14% with HepG2.

Consider `N#Cc1ccc(CNCCCCCCCNCc2ccc(-c3ccccc3)cc2)cc1`, for which the Inhibition worked out at 87% in the experiment with Plasmodium falciparum [1], 10% in the experiment with Plasmodium falciparum [2] and 19% in the experiment with HepG2.

With `O=C(Nc1cccc(CN2CCCN(Cc3ccc(F)cc3)CC2)c1)c1cc2ccccc2s1.O=C(O)C(F)(F)F`, the values for the Inhibition in the experiment on Plasmodium falciparum [1], in the experiment with Plasmodium falciparum [2] and in the experiment on HepG2 were 91%, 36% and 29%, respectively.

Regarding `COc1ccc(CCNc2nc(NCCc3cnc[nH]3)nc(NCc3cccc4ccccc34)n2)cc1OC`, the Inhibition is recorded as 98% in the experiment with Plasmodium falciparum [1], 16% in the experiment on Plasmodium falciparum [2] and 2% with HepG2.
